Common to all, as to experiment: DAPPL (digital affinity profiling via proximity ligation, sequencing); 10 mM Tris-HCl pH 7.5, 50 mM NaCl, 1 mM DTT, 4% glycerol, room temperature, 30 min; GST-TFs on glutathione beads, 16-mer random dsDNA library, 0.1% formaldehyde crosslink after washing; high values mean tight binding
The target in one assay is T1, FEV (Homo sapiens, UniProt Q99581 1-238).
T1 sequence: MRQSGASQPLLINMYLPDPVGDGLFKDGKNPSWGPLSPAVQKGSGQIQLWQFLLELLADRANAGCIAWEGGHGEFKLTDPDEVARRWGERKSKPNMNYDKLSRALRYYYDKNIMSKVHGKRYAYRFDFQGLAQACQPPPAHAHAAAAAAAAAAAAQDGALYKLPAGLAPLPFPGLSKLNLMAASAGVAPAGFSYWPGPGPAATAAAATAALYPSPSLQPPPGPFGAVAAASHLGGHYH
Conditions: protein: recombinant; tags: N-terminal GST; dsDNA, one strand shown. The essentials: (§1)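 In yeast, human transcription factors were expressed with a GST fusion, then pulled down on glutathione beads and given DNA barcodes. Pooled with a tag-only sample, they were exposed to 200 nmole of a 16-mer random double-stranded DNA library (Tris/NaCl/DTT/glycerol buffer, room temperature, 30 min), washed, crosslinked with 0.1% formaldehyde, proximity-ligated using BsaI/T4 ligase for 1 h at 37 °C, PCR-amplified and read on an Illumina NextSeq500. Each hexamer's frequency of reads for a factor, divided by the matching frequency for the tag-only sample, gives the binding signal.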

The next assay concerns the target ETV5 (Homo sapiens, UniProt P41161 1-510). Conditions: protein: recombinant; tags: N-terminal GST; dsDNA, one strand shown. The procedure, abridged:
as §1

A further assay concerns the target HSF1 (Homo sapiens, UniProt Q00613 1-529). To be noted: protein: recombinant; tags: N-terminal GST; chain copies: 3; dsDNA, one strand shown. The essentials: as §1
Another assay has as its target T2, SPIC (Homo sapiens, UniProt Q8N5J4 1-248).
T2 sequence: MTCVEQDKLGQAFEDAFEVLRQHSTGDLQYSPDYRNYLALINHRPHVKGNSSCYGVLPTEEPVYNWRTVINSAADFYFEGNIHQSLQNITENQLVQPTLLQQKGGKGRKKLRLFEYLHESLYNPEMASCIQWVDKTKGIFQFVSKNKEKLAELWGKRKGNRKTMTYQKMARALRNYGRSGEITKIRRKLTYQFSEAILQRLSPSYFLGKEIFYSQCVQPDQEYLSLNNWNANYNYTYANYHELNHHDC
Conditions: protein: recombinant; tags: N-terminal GST; dsDNA, one strand shown. The essentials:
as §1

A further assay has as its target ELF4 (Homo sapiens, UniProt Q99607 1-663). To be noted: protein: recombinant; tags: N-terminal GST; dsDNA, one strand shown. The essentials:
as §1

For a further assay, the target named is T3, ELK4 (Homo sapiens, UniProt P28324-2 1-405).
T3 sequence: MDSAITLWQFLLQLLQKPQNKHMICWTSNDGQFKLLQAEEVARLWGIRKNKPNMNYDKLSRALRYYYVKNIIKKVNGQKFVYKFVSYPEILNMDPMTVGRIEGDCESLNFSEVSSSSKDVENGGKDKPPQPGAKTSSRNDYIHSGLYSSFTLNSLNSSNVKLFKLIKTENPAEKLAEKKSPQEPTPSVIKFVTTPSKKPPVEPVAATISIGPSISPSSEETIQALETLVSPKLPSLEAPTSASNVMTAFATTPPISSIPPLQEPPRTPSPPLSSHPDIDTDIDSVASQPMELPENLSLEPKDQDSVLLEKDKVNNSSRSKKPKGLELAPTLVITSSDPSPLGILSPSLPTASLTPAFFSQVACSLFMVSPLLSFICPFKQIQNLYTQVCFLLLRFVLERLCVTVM
To be noted: protein: recombinant; tags: N-terminal GST; dsDNA, one strand shown. The procedure, abridged: as §1

The next assay deals with T4, ETV2 (Homo sapiens, UniProt O00321 1-342).
T4 sequence: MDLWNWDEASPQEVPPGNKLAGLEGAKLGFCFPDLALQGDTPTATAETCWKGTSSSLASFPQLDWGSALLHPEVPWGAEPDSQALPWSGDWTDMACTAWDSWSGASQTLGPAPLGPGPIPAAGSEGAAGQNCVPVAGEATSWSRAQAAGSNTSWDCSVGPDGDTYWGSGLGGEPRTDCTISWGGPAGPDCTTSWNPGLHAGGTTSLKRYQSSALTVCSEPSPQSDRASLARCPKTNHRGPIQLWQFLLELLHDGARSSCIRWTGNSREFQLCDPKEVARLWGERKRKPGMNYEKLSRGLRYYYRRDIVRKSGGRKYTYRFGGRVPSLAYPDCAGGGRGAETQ
Conditions: protein: recombinant; tags: N-terminal GST; dsDNA, one strand shown. The procedure, abridged:
as §1

In a further assay the target is T5, ELF3 (Homo sapiens, UniProt P78545 1-371).
T5 sequence: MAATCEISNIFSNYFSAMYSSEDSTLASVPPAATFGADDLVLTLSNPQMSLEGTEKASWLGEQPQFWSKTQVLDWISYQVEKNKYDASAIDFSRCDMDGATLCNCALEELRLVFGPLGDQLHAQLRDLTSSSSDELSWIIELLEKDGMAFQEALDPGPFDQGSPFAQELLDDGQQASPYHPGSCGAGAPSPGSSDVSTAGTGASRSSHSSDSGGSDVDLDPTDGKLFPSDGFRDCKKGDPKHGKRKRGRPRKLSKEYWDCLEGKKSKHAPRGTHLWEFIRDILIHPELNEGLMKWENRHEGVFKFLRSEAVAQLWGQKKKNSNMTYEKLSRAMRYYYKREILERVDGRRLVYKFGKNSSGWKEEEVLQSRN
To be noted: protein: recombinant; tags: N-terminal GST; dsDNA, one strand shown. The essentials:
as §1

The next assay has as its target CRX (Homo sapiens, UniProt O43186 1-299). To be noted: protein: recombinant; tags: N-terminal GST; dsDNA, one strand shown. The essentials: as §1
The target of the next assay is ETV1 (Homo sapiens, UniProt P50549 1-477). Conditions: protein: recombinant; tags: N-terminal GST; dsDNA, one strand shown. The procedure, abridged:
as §1

For a further assay, the target named is T6, ERF (Homo sapiens, UniProt P50548 1-548).
T6 sequence: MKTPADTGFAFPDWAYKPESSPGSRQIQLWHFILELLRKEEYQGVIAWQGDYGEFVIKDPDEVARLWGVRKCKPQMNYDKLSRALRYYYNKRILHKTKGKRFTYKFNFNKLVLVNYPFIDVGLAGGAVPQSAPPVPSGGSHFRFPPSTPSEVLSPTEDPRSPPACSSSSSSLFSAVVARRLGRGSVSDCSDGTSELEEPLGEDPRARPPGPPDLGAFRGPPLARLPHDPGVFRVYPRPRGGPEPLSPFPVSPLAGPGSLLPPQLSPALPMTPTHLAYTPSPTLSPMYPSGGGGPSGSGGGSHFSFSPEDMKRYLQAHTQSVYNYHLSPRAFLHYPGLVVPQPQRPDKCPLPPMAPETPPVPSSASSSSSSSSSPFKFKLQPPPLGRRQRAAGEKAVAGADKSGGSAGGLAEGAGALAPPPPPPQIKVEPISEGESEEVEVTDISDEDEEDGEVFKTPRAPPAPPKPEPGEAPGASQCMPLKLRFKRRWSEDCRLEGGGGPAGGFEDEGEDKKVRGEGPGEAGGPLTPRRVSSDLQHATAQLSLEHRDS
To be noted: protein: recombinant; tags: N-terminal GST; dsDNA, one strand shown. The procedure, abridged:
as §1

Another assay concerns the target T7, ETV3L (Homo sapiens, UniProt Q6ZN32 1-361).
T7 sequence: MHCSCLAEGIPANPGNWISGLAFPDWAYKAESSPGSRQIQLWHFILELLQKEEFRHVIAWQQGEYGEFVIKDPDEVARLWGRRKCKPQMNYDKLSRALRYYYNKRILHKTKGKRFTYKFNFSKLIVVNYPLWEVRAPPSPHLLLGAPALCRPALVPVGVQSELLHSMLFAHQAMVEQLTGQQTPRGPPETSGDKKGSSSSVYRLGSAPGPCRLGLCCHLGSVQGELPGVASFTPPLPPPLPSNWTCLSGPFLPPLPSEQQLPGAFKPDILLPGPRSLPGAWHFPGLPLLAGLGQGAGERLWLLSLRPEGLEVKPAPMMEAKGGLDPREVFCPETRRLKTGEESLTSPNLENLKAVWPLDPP
To be noted: protein: recombinant; tags: N-terminal GST; dsDNA, one strand shown. The procedure, abridged: as §1

The next assay addresses T8, ETS2 (Homo sapiens, UniProt P15036 1-469).
T8 sequence: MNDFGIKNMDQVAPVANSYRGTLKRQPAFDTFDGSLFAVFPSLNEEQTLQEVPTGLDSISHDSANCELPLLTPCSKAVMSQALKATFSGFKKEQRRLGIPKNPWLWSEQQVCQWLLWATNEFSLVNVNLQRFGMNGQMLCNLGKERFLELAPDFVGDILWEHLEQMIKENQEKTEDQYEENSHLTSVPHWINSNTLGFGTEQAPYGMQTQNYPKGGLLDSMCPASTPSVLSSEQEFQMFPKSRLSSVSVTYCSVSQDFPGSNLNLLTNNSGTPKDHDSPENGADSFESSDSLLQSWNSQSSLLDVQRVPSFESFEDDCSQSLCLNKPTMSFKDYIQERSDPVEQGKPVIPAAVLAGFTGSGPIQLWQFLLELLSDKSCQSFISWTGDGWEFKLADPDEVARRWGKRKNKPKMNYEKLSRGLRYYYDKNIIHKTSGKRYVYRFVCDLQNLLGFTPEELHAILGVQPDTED
Conditions: protein: recombinant; tags: N-terminal GST; dsDNA, one strand shown. The essentials: as §1

Another assay addresses T9, SPDEF (Homo sapiens, UniProt O95238 1-335).
T9 sequence: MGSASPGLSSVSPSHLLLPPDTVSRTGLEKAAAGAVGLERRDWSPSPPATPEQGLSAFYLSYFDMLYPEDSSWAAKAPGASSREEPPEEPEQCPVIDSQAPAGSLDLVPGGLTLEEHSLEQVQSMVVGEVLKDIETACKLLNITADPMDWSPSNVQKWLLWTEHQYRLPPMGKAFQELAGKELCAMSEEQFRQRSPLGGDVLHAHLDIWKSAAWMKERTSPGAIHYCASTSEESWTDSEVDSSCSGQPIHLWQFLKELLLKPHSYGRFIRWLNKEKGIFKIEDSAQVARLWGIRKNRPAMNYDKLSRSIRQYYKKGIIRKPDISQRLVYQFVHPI
Conditions: protein: recombinant; tags: N-terminal GST; dsDNA, one strand shown. The procedure, abridged:
as §1

The target in a further assay is T10, ETV7 (Homo sapiens, UniProt Q9Y603 1-341).
T10 sequence: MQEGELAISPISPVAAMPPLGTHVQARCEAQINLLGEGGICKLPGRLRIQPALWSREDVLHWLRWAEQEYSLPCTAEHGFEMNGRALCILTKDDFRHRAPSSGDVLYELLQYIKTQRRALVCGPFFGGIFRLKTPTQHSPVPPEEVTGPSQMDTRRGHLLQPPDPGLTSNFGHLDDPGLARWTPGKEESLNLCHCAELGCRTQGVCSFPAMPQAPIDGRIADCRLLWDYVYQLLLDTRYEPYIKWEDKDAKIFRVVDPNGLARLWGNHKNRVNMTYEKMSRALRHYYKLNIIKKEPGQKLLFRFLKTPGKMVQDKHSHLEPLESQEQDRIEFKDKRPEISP
Conditions: protein: recombinant; tags: N-terminal GST; dsDNA, one strand shown. The procedure, abridged:
as §1

For a further assay, the target named is T11, ELF5 (Homo sapiens, UniProt Q9UKW6-2 1-255).
T11 sequence: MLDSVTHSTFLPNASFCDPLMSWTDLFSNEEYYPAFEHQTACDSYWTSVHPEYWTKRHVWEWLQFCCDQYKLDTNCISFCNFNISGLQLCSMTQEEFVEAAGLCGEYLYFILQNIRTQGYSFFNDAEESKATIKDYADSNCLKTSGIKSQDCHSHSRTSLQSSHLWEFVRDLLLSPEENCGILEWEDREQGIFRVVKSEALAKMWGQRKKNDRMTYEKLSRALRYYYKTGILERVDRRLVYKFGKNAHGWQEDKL
Conditions: protein: recombinant; tags: N-terminal GST; dsDNA, one strand shown. The procedure, abridged:
as §1

The next assay has as its target T12, ETV3 (Homo sapiens, UniProt P41162-2 1-143).
T12 sequence: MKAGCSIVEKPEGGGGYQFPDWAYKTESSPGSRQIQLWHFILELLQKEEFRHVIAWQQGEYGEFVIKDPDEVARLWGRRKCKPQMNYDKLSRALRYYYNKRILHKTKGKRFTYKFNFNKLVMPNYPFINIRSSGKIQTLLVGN
Conditions: protein: recombinant; tags: N-terminal GST; dsDNA, one strand shown. The essentials: as §1

The next assay concerns the target ETV6 (Homo sapiens, UniProt P41212 1-452). To be noted: protein: recombinant; tags: N-terminal GST; dsDNA, one strand shown. The essentials: as §1

Chain of ETV6 (P41212 whole entry): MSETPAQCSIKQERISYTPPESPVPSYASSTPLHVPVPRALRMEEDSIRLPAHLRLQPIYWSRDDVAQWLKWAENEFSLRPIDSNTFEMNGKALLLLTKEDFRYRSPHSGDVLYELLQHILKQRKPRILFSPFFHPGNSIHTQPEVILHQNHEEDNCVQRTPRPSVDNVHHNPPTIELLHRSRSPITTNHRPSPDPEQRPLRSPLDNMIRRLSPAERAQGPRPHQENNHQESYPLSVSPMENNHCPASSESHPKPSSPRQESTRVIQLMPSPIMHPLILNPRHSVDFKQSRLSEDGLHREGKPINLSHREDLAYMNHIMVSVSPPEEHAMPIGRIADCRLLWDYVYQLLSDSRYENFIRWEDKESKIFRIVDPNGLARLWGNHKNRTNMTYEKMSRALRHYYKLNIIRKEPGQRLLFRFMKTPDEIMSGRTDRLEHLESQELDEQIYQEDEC
Chain of ELF4 (Q99607 whole entry): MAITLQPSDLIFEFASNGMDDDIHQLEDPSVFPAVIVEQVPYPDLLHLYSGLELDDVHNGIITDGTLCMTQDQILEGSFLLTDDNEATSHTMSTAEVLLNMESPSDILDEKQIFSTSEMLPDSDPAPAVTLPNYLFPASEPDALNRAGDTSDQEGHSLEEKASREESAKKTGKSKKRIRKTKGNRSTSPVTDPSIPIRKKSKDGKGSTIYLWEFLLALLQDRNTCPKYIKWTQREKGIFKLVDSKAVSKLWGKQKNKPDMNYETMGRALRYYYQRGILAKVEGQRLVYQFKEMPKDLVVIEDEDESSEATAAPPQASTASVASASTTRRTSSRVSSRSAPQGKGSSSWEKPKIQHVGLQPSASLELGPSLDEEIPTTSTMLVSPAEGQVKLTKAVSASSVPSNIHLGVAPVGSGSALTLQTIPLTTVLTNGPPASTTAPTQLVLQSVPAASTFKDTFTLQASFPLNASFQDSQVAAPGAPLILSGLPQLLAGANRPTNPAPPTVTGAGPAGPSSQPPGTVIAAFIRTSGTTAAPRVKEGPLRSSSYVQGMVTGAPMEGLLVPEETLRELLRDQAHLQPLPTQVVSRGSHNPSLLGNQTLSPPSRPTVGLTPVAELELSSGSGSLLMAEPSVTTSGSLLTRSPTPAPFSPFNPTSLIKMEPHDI
Chain of ETV1 (P50549 whole entry): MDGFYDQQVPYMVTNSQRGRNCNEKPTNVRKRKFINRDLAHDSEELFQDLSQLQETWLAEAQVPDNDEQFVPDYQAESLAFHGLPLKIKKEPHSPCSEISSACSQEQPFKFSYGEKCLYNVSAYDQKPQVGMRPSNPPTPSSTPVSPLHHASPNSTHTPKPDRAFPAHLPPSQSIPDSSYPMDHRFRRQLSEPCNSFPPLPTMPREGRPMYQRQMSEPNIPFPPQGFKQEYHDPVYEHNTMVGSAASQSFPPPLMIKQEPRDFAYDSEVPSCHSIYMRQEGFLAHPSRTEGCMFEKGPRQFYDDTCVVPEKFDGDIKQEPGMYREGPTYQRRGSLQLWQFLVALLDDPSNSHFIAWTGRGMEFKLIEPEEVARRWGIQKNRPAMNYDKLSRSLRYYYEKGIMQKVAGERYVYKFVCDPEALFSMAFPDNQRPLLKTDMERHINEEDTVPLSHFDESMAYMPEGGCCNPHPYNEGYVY
Chain of HSF1 (Q00613 whole entry): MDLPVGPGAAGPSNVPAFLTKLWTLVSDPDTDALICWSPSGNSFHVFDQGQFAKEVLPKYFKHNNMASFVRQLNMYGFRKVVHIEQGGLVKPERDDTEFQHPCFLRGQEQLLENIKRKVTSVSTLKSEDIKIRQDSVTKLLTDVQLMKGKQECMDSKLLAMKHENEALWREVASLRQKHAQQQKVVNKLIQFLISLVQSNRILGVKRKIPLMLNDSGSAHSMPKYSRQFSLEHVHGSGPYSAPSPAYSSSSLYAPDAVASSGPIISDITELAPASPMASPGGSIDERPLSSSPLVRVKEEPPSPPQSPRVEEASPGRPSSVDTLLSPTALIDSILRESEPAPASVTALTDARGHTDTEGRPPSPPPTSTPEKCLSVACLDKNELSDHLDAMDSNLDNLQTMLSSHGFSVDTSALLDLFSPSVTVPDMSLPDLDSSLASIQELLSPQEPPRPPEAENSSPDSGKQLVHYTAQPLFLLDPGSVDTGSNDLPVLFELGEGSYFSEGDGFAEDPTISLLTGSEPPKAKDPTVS
Chain of ETV5 (P41161 whole entry): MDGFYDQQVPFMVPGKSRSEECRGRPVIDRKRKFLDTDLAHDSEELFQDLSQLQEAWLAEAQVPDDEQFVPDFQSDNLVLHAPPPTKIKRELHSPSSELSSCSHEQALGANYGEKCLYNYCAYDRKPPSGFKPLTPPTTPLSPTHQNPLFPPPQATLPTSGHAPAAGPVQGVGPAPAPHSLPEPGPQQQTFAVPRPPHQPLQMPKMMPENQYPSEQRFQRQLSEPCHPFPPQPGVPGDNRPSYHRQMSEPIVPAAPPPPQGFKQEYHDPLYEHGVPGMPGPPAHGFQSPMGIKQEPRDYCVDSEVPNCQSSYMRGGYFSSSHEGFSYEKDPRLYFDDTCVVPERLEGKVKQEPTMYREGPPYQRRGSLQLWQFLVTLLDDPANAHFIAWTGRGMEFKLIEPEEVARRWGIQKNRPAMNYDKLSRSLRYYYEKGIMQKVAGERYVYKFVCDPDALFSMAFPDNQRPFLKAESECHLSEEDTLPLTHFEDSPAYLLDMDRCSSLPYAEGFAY
Chain of CRX (O43186 whole entry): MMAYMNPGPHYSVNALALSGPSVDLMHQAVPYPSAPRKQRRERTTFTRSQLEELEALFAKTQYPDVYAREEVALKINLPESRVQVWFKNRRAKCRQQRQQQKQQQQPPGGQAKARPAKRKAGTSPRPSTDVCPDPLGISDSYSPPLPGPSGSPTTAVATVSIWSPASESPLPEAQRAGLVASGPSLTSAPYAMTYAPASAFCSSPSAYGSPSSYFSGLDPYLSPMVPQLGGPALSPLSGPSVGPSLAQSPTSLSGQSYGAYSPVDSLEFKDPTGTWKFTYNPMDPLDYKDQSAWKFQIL

As to TCACTT, the binding signal in the assay with FEV is 1.99 fold enrichment (6-mer frequency, TF over GST control); in the assay with ETV5 it was 1.75 fold enrichment (6-mer frequency, TF over GST control); in the assay with HSF1 it was 1.14 fold enrichment (6-mer frequency, TF over GST control); with SPIC, 1.62 fold enrichment (6-mer frequency, TF over GST control); with ELF4 it was 1.74 fold enrichment (6-mer frequency, TF over GST control); with ELK4, 1.74 fold enrichment (6-mer frequency, TF over GST control). Moreover, the binding signal with ETV2 was 1.72 fold enrichment (6-mer frequency, TF over GST control); with ELF3 it was 1.62 fold enrichment (6-mer frequency, TF over GST control); in the assay with CRX, 1.23 fold enrichment (6-mer frequency, TF over GST control); with ETV1 it was 1.67 fold enrichment (6-mer frequency, TF over GST control); with ERF, 1.56 fold enrichment (6-mer frequency, TF over GST control); with ETV3L, 1.5 fold enrichment (6-mer frequency, TF over GST control). Further, the binding signal was 1.69 fold enrichment (6-mer frequency, TF over GST control) with ETS2; 1.73 fold enrichment (6-mer frequency, TF over GST control) with SPDEF; 1.63 fold enrichment (6-mer frequency, TF over GST control) with ETV7; 1.79 fold enrichment (6-mer frequency, TF over GST control) in the assay with ELF5; 1.55 fold enrichment (6-mer frequency, TF over GST control) with ETV3; 1.67 fold enrichment (6-mer frequency, TF over GST control) with ETV6.

The record behind these values is paper PMC7862700, “An all-to-all approach to the identification of sequence-specific readers for epigenetic DNA modifications on cytosine”.
